# Laboratory results reported in PubChem BioAssay.
# The source made the active and inactive calls.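 Rule for the calls: active = compounds killing one labelled cell type while sparing the other, by normalised counts and ratio limits, not self-fluorescent; inactive = the rest.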
# Assay: EMT-state selective cytotoxicity in co-culture – imaging, PC-3E GFP, TEM4-18 mCherry, primary screen (AID 1345086);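 note: cells exposed to compound for 72 h before imaging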;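 for red/green cell ratio (normalised): normalised mesenchymal count divided by normalised epithelial count so high means epithelial killing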
# Settings: PC-3E GFP / TEM4-18 mCherry co-culture, imaging cell counts, at 1 µM; for red/green cell ratio (normalised): actives lie on both sides, counts scaled to control wells, 1 = unselective
# [1] = measured here: epithelial PC-3E GFP cell survival
# [2] = measured here: mesenchymal TEM4-18 mCherry cell survival
SMILES,red/green cell ratio (normalised),normalised cell number [1],normalised cell number [2]
O=S(=O)([O-])OC[C@H]1O[C@@](COS(=O)(=O)[O-])(O[C@H]2O[C@H](COS(=O)(=O)[O-])[C@@H](OS(=O)(=O)[O-])[C@H](OS(=O)(=O)[O-])[C@H]2OS(=O)(=O)[O-])[C@@H](OS(=O)(=O)[O-])[C@@H]1OS(=O)(=O)[O-].[Al+3].[Na+].[Na+].[O-2].[O-2].[OH-],0.81 (inactive),1.15,0.93
C[C@H]1C[C@H]2O[C@@H]2/C=C\C=C\C(=O)Cc2c(Cl)c(O)cc(O)c2C(=O)O1,0.97 (inactive),0.89,0.87
COC(=O)C1O[C@H](OC)[C@@H](OCc2ccccc2)[C@@H](OCc2ccccc2)C1O (stereo not given in full),1 (inactive),1.14,1.15
O=C(/C=C/c1ccccc1)O[C@H]1C[C@@H](O)[C@]2(O)C=CO[C@@H](O[C@@H]3O[C@H](CO)[C@@H](O)[C@H](O)[C@H]3O)C12 (stereo not given in full),1.09 (inactive),0.87,0.95
CC(C)CCCC(C)C1CCC2C3CC[C@H]4CCCC[C@]4(C)C3CC[C@]12C (stereo not given in full),0.9 (inactive),1.1,0.99
Nc1ccc2ccccc2c1S(=O)(=O)O,0.94 (inactive),1.03,0.97
C=CCOC(=O)N1C(=O)O[C@H]2C(OC(C)=O)C(COC(C)=O)O[C@H](Sc3ccc(C)cc3)[C@H]21 (stereo not given in full),0.89 (inactive),1.08,0.97
COc1cc(O)c2c(c1C)C(C(C)=O)COC2=O (stereo not given),0.88 (inactive),0.32,0.28
O=c1cc(-c2ccccc2)oc2ccc(O)cc12,1.07 (inactive),0.91,0.97
COc1ccc(-c2coc3cc(OC)ccc3c2=O)cc1,0.82 (inactive),1.34,1.09
COc1cc(OC)c2c(c1C)C(C)(O)COC2=O (stereo not given),0.9 (inactive),1.14,1.02
CC(CCC(=O)O)[C@H]1CCC2C3CC[C@@H]4CCCC[C@]4(C)C3CC[C@@]21C (stereo not given in full),0.93 (inactive),1.12,1.04
O=C(O)c1ccc([C@H](O)c2ccccc2)cn1,1.05 (inactive),1.03,1.09
CC(=O)OCC(=O)[C@H]1CCC2C3CC=C4C[C@@H](O)CC[C@]4(C)C3CC[C@@]21C (stereo not given in full),0.94 (inactive),0.99,0.93
COC1=C(O)C(=O)c2c(cc3oc(C(C)=O)c(O)c3c2O)C1=O,1.19 (inactive),0.94,1.12
C[C@]12CCc3occc3C1CC[C@@]13C[C@@H](CCC12)[C@@](O)(CO)C3 (stereo not given in full),1.12 (inactive),0.94,1.06
C=C1[C@@H](C)C2[C@H](Cc3c[nH]c4ccccc34)NC(=O)[C@]23C(=O)/C=C/C(=O)[C@H](OC(C)=O)/C(C)=C/[C@@H](C)C/C=C/[C@H]3[C@@H]1O (stereo not given in full),1.13 (inactive),0.94,1.06
COc1cc(C)c(Oc2cc(C)cc(O)c2O)c(O)c1,0.97 (inactive),1.18,1.15
C[C@H]1OC(n2cc(F)c(=O)[nH]c2=O)C(O)[C@@H]1O (stereo not given in full),0.91 (inactive),1.27,1.16
COc1c(F)c(F)cc2c(=O)c(C(=O)NO)cn(C3CC3)c12,1.08 (inactive),0.97,1.04

SMILES,red/green cell ratio (normalised),normalised cell number [1],normalised cell number [2]
COc1c(O)cc2c(c1O)C(=O)O[C@@H](C)[C@@H]2O,1 (inactive),1.01,1.02
CO[C@H]1OC(COCc2ccccc2)C(O)[C@@H]2OC(=O)N[C@H]12 (stereo not given in full),1.08 (inactive),0.88,0.95
CC(=O)NC1[C@@H](O)C2OC(c3ccccc3)OCC2O[C@H]1Sc1ccccc1 (stereo not given in full),1.03 (inactive),1.06,1.09
CC1CCCC(O)/C=C/C(O)C(=O)c2c(O)cc(O)cc2CC(=O)O1 (stereo not given),1.11 (inactive),0.89,0.99
C=C(C)[C@@H]1CC[C@]2(CO)CC[C@]3(C)[C@H](CCC4[C@@]5(C)CC[C@H](O)C(C)(C)C5CC[C@]43C)C12 (stereo not given in full),0.84 (inactive),1.09,0.91
O=C(O)C(O)[C@H](O)[C@H](O)[C@H](O)[C@H](O)CO (stereo not given in full),1.28 (inactive),1.07,1.37
CC1CC2OC2/C=C/C(O)CC(=O)O1 (stereo not given),0.97 (inactive),1.06,1.02
CO/N=C(/C(=O)NC1C(=O)N2C(C(=O)O)=C(C[N+]3(C)CCCC3)CSC12)c1csc(N)n1 (stereo not given),1.01 (inactive),1.21,1.22
CC1COc2c(N)c(F)cc3c(=O)c(C(=O)O)cn1c23 (stereo not given),0.95 (inactive),1.07,1.01
CC(CC(=O)N1CCOC1=O)N1C(=S)SC[C@H]1c1ccccc1 (stereo not given in full),0.8 (inactive),1.08,0.87
COC1O[C@@H]2O[C@]3(C)CC[C@H]4[C@H](C)CC[C@@H]([C@H]1C)[C@@]24OO3 (stereo not given in full),0.81 (inactive),0.82,0.67
CC(CC(=O)N1C(=O)OC[C@H]1c1ccccc1)N1CCSC1=S (stereo not given in full),0.94 (inactive),1.15,1.08
COc1c(N2CC[C@@H](CN)C2)c(F)cc2c(=O)c(C(=O)NO)cn(C3CC3)c12,1.1 (inactive),1.04,1.15
CC(=O)[C@H]1CCC2C3C=CC4=CC(=O)CC[C@@]4(C)C3CC[C@@]21C (stereo not given in full),0.68 (inactive),1.28,0.87
O=C(O)CCc1ccccc1O,0.97 (inactive),1.1,1.07
COC1=CC(=O)OC1(O)C(C)C (stereo not given),1.07 (inactive),0.83,0.89
O=C(Nc1ccccc1)Nc1ccc(CO)cc1,0.81 (inactive),1.24,1.01
COc1ccc2cc(C(C)=O)ccc2c1,1.13 (inactive),0.99,1.12
COc1ccc(-c2cc(=O)c3c(O)cc(OC)cc3o2)cc1,1.15 (inactive),1.08,1.24
C/C=C/C1=CC(=O)[C@H](O)[C@H]1O,1.04 (inactive),1.04,1.07

SMILES,red/green cell ratio (normalised),normalised cell number [1],normalised cell number [2]
C=C(C)C#CC1=C[C@@H](O)[C@@H]2O[C@]2([C@H](O)C=C(C)C)[C@@H]1O,0.95 (inactive),0.96,0.91
C[C@@H]1CC[C@@]23CCC4(C)[C@@](C=CC5[C@@]6(C)CCC(=O)C(C)(C)C6CC[C@]54C)(OC2=O)C3[C@H]1C (stereo not given in full),1.03 (inactive),0.95,0.98
O=C(O)c1ccc(-c2ccccc2)cc1,0.96 (inactive),1.01,0.97
[N-]=[N+]=NC1[C@@H](O)C2OC(c3ccccc3)OCC2O[C@@H]1Sc1ccccc1 (stereo not given in full),1.1 (inactive),0.95,1.04
Clc1ccc(Br)cc1/C=C/C1CCCNC1 (stereo not given),0.95 (inactive),1.16,1.1
C[C@@H]1CC[C@H]2[C@@H](C)C(O)O[C@@H]3O[C@]4(C)CC[C@@H]1[C@]32OO4 (stereo not given in full),0.74 (inactive),1.16,0.85
CC[C@H](C)/C=C/C1=CC2=C(Cl)C(=O)[C@@]3(C)OC(=O)C(C(=O)[C@@H](C)[C@@H](C)O)=C3C2=CO1,0.99 (inactive),0.92,0.91
CC(C)(O)[C@@H]1CC[C@](C)([C@H]2[C@@H](O)C[C@@]3(C)C4C[C@H](O[C@@H]5O[C@H](CO)[C@@H](O)[C@H](O)[C@H]5O)C5C(C)(C)[C@@H](O[C@@H]6OC[C@@H](O)[C@H](O)[C@H]6O)CC[C@@]56C[C@@]46CC[C@]23C)O1 (stereo not given in full),0.94 (inactive),0.98,0.92
O=C1OCC[C@@H]1Oc1ccc(Oc2cnc3ccc(Cl)cc3n2)cc1,0.83 (inactive),1.22,1.01
C[C@H](Cc1cc(O)cc(O)c1C(=O)O[C@H](C)CC(=O)O[C@H](C)Cc1cc(O)cc(O)c1C(=O)O[C@H](C)CC1Cc2cc(O)cc(O)c2C(=O)O1)OC(=O)C[C@@H](C)O (stereo not given in full),0.98 (inactive),0.85,0.83
CCCCCCCCC[C@H]1O[C@]2(O)CC[C@H](O)[C@]2(O)[C@@H]1O,0.97 (inactive),0.93,0.91
CC(CC(=O)N1CCOC1=O)N1C(=S)OC[C@@H]1c1ccccc1 (stereo not given in full),1.05 (inactive),0.85,0.89
Cc1cc(O)c(C(=O)c2c(O)cccc2O)c(C(=O)O)c1,0.99 (inactive),1.15,1.14
O=C1C=CC2(Oc3cccc4cccc(c34)O2)[C@H]2[C@H]1[C@@H](O)CC[C@H]2O,1.07 (inactive),0.95,1.01
Nc1ccc(Oc2ccccc2)cc1,0.95 (inactive),0.99,0.94
COC(=O)c1c(Cl)nc(Cl)c2ccccc12,1.07 (inactive),0.85,0.91
O=C(O)CNc1ccc(Cl)cc1[N+](=O)[O-],1.05 (inactive),1.11,1.17
C=CC(C)(C)c1[nH]c2ccccc2c1C1=C(OC)C(=O)C(c2c(C(C)(C)C=C)[nH]c3ccccc23)=C(OC)C1=O,0.88 (inactive),1.23,1.08
COC(=O)c1cn(C2CC2)c2c(OC)c(F)c(F)cc2c1=O,0.9 (inactive),1.11,1
CC(C)[C@@H]1CC[C@@H](C)C[C@H]1OC(=O)c1ccccc1,1.07 (inactive),0.9,0.97
